{
  "source": "PubChem BioAssay (EPA / NIEHS)",
  "key": {"[1]": {"test": "ATG_CRE_CIS: Attagene CIS-FACTORIAL HepG2 Assay for human cAMP Responsive Element (CRE) binding protein 3 (AID 2282926)", "settings": "HepG2 CRE cis-reporter, Attagene multiplexed mRNA; actives raise or lower the signal", "method_in_brief": "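Cells carrying cis-regulated reporter constructs respond through their own endogenous factors. After 24 h treatment, RNA is reverse-transcribed, amplified, labelled and sized by capillary electrophoresis; up- and down-regulation are both scored against vehicle.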"}, "[2]": {"biological_target": "CCAAT/enhancer-binding protein beta (Homo sapiens) (UniProt P17676)", "sequence (P17676 whole entry, looked up)": "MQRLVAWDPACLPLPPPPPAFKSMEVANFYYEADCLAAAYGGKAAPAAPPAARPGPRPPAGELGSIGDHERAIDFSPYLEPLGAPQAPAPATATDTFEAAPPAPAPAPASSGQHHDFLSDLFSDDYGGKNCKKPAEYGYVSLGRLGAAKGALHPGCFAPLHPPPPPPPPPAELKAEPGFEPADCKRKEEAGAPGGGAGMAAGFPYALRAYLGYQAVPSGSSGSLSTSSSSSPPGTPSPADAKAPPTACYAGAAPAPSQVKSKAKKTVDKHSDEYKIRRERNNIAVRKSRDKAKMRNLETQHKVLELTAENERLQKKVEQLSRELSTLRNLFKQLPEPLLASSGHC", "test": "ATG_C_EBP_CIS: Attagene CIS-FACTORIAL HepG2 Assay for human CCAAT/Enhancer Binding Protein (C/EBP) beta (AID 2282927)", "settings": "HepG2 Attagene cis-factorial transcription factor reporter; actives raise or lower the signal", "method_in_brief": "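Transiently transfected HepG2 (MRTU library, endogenous TF-driven promoters); 24 h dosing; total RNA → oligo(dT) RT → PCR → 6-FAM primer extension → HpaI digest → CE; fit bidirectionally vs DMSO.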"}},
  "note": "The source made the active and inactive calls. How the source made its calls: active means hit-call score of the fitted dose curve at least 0.9, where 1 is the maximum; inactive means score below 0.9.",
  "data": [
    {"smiles": "ClCc1ccccc1Cl", "values": [
      {"measurement": "AC50", "setting": "[1]", "value": "83.5 µM (active)"},
      {"measurement": "outcome", "setting": "[2]", "value": "inactive"}
    ]},
    {"smiles": "C[C@@H]1O[C@@H](O[C@H]2C[C@@H](O)[C@]3(CO)[C@H]4[C@H](O)C[C@]5(C)[C@@H](C6=CC(=O)OC6)CC[C@]5(O)[C@@H]4CC[C@]3(O)C2)[C@H](O)[C@H](O)[C@H]1O", "values": [
      {"measurement": "AC50", "setting": "[1]", "value": "0.512 µM (active)"},
      {"measurement": "AC50", "setting": "[2]", "value": "0.0716 µM (active)"}
    ]},
    {"smiles": "Cc1cccc(C)c1NC(=O)CN1CCCC1=O", "values": [
      {"measurement": "outcome", "setting": "[1]", "value": "inactive"},
      {"measurement": "outcome", "setting": "[2]", "value": "inactive"}
    ]},
    {"smiles": "O=[N+]([O-])c1cc([As](=O)(O)O)ccc1O", "values": [
      {"measurement": "outcome", "setting": "[1]", "value": "inactive"},
      {"measurement": "outcome", "setting": "[2]", "value": "inactive"}
    ]},
    {"smiles": "Oc1cccc(-c2ccccc2)c1", "values": [
      {"measurement": "outcome", "setting": "[1]", "value": "inactive"},
      {"measurement": "outcome", "setting": "[2]", "value": "inactive"}
    ]},
    {"smiles": "CCN(CCO)CCO", "values": [
      {"measurement": "outcome", "setting": "[1]", "value": "inactive"},
      {"measurement": "outcome", "setting": "[2]", "value": "inactive"}
    ]},
    {"smiles": "CCCCOC(=O)COC(=O)c1ccccc1C(=O)OCCCC", "values": [
      {"measurement": "outcome", "setting": "[1]", "value": "inactive"},
      {"measurement": "outcome", "setting": "[2]", "value": "inactive"}
    ]},
    {"smiles": "Oc1ccc(Cc2ccc(O)cc2)cc1", "values": [
      {"measurement": "outcome", "setting": "[1]", "value": "inactive"},
      {"measurement": "outcome", "setting": "[2]", "value": "inactive"}
    ]},
    {"smiles": "CCCCCCCCCCCCBr", "values": [
      {"measurement": "outcome", "setting": "[1]", "value": "inactive"},
      {"measurement": "outcome", "setting": "[2]", "value": "inactive"}
    ]},
    {"smiles": "CC(F)(F)CC(F)(F)F", "values": [
      {"measurement": "outcome", "setting": "[1]", "value": "inactive"},
      {"measurement": "outcome", "setting": "[2]", "value": "inactive"}
    ]},
    {"smiles": "C=C(C)C(=O)OCC(CC)CCCC", "note": "(centres undefined)", "values": [
      {"measurement": "outcome", "setting": "[1]", "value": "inactive"},
      {"measurement": "outcome", "setting": "[2]", "value": "inactive"}
    ]},
    {"smiles": "O=S(=O)(c1ccc(Cl)cc1)c1cc(Cl)c(Cl)cc1Cl", "values": [
      {"measurement": "AC50", "setting": "[1]", "value": "37.8 µM (active)"},
      {"measurement": "outcome", "setting": "[2]", "value": "inactive"}
    ]},
    {"smiles": "COC(=O)Nc1cccc(OC(=O)Nc2cccc(C)c2)c1", "values": [
      {"measurement": "outcome", "setting": "[1]", "value": "inactive"},
      {"measurement": "outcome", "setting": "[2]", "value": "inactive"}
    ]},
    {"smiles": "C[C@]12CC[C@@H](O)C[C@@H]1CC[C@@H]1[C@@H]2CC[C@]2(C)C(=O)CC[C@@H]12", "values": [
      {"measurement": "outcome", "setting": "[1]", "value": "inactive"},
      {"measurement": "outcome", "setting": "[2]", "value": "inactive"}
    ]},
    {"smiles": "COC(F)(C(F)(F)C(F)(F)F)C(F)(C(F)(F)F)C(F)(F)F", "note": "(centres undefined)", "values": [
      {"measurement": "outcome", "setting": "[1]", "value": "inactive"},
      {"measurement": "outcome", "setting": "[2]", "value": "inactive"}
    ]},
    {"smiles": "CCC[CH2][Sn]([CH2]CCC)([CH2]CCC)[CH2]CCC", "values": [
      {"measurement": "outcome", "setting": "[1]", "value": "inactive"},
      {"measurement": "AC50", "setting": "[2]", "value": "5.44 µM (active)"}
    ]},
    {"smiles": "CCCCS(=O)(=O)Cl", "values": [
      {"measurement": "outcome", "setting": "[1]", "value": "inactive"},
      {"measurement": "outcome", "setting": "[2]", "value": "inactive"}
    ]},
    {"smiles": "c1ccc2sc(SNC3CCCCC3)nc2c1", "values": [
      {"measurement": "outcome", "setting": "[1]", "value": "inactive"},
      {"measurement": "outcome", "setting": "[2]", "value": "inactive"}
    ]},
    {"smiles": "Cc1cccc(OP(=O)(Oc2cccc(C)c2)Oc2cccc(C)c2)c1", "values": [
      {"measurement": "outcome", "setting": "[1]", "value": "inactive"},
      {"measurement": "outcome", "setting": "[2]", "value": "inactive"}
    ]},
    {"smiles": "CC(C)[C@@H](Nc1ccc(C(F)(F)F)cc1Cl)C(=O)OC(C#N)c1cccc(Oc2ccccc2)c1", "note": "(some centres undefined)", "values": [
      {"measurement": "outcome", "setting": "[1]", "value": "inactive"},
      {"measurement": "outcome", "setting": "[2]", "value": "inactive"}
    ]},
    {"smiles": "O=C(CCl)Nc1ccccc1", "values": [
      {"measurement": "AC50", "setting": "[1]", "value": "13.2 µM (active)"},
      {"measurement": "outcome", "setting": "[2]", "value": "inactive"}
    ]},
    {"smiles": "CN(N=O)c1ccc([N+](=O)[O-])cc1", "values": [
      {"measurement": "outcome", "setting": "[1]", "value": "inactive"},
      {"measurement": "outcome", "setting": "[2]", "value": "inactive"}
    ]},
    {"smiles": "O=C(O)c1cc(I)cc(I)c1I", "values": [
      {"measurement": "outcome", "setting": "[1]", "value": "inactive"},
      {"measurement": "outcome", "setting": "[2]", "value": "inactive"}
    ]},
    {"smiles": "FC(F)OCC(F)(F)C(F)(F)F", "values": [
      {"measurement": "outcome", "setting": "[1]", "value": "inactive"},
      {"measurement": "outcome", "setting": "[2]", "value": "inactive"}
    ]},
    {"smiles": "CCOC(=O)OC1=C(c2cc(C)ccc2C)C(=O)NC12CCC(OC)CC2", "note": "(centres undefined)", "values": [
      {"measurement": "outcome", "setting": "[1]", "value": "inactive"},
      {"measurement": "outcome", "setting": "[2]", "value": "inactive"}
    ]},
    {"smiles": "c1ccc(-c2cccc(-c3ccccc3)c2)cc1", "values": [
      {"measurement": "outcome", "setting": "[1]", "value": "inactive"},
      {"measurement": "outcome", "setting": "[2]", "value": "inactive"}
    ]},
    {"smiles": "C[C@H]1C(=O)O[C@@H]2CCN3CC=C(COC(=O)[C@](C)(O)[C@]1(C)O)[C@H]23", "values": [
      {"measurement": "outcome", "setting": "[1]", "value": "inactive"},
      {"measurement": "outcome", "setting": "[2]", "value": "inactive"}
    ]},
    {"smiles": "C1CCC(C2CCCCC2)CC1", "values": [
      {"measurement": "outcome", "setting": "[1]", "value": "inactive"},
      {"measurement": "outcome", "setting": "[2]", "value": "inactive"}
    ]},
    {"smiles": "COc1ccc([N+](=O)[O-])cc1O", "values": [
      {"measurement": "outcome", "setting": "[1]", "value": "inactive"},
      {"measurement": "outcome", "setting": "[2]", "value": "inactive"}
    ]},
    {"smiles": "N#Cc1ccccc1N", "values": [
      {"measurement": "outcome", "setting": "[1]", "value": "inactive"},
      {"measurement": "outcome", "setting": "[2]", "value": "inactive"}
    ]},
    {"smiles": "Cc1ccc(OP(=O)(Oc2ccc(C)cc2C)Oc2ccc(C)cc2C)c(C)c1", "values": [
      {"measurement": "outcome", "setting": "[1]", "value": "inactive"},
      {"measurement": "outcome", "setting": "[2]", "value": "inactive"}
    ]},
    {"smiles": "Clc1cc(C(Cl)(Cl)Cl)cnc1Cl", "values": [
      {"measurement": "outcome", "setting": "[1]", "value": "inactive"},
      {"measurement": "outcome", "setting": "[2]", "value": "inactive"}
    ]},
    {"smiles": "Cc1ccc2nc3sc(=O)sc3nc2c1", "values": [
      {"measurement": "AC50", "setting": "[1]", "value": "6.6 µM (active)"},
      {"measurement": "AC50", "setting": "[2]", "value": "25 µM (active)"}
    ]},
    {"smiles": "O=C1c2ccccc2C(=O)C1C(=O)C(c1ccccc1)c1ccc(Cl)cc1", "note": "(centres undefined)", "values": [
      {"measurement": "AC50", "setting": "[1]", "value": "27.5 µM (active)"},
      {"measurement": "outcome", "setting": "[2]", "value": "inactive"}
    ]},
    {"smiles": "O=[N+]([O-])c1c2ccccc2cc2ccccc12", "values": [
      {"measurement": "outcome", "setting": "[1]", "value": "inactive"},
      {"measurement": "outcome", "setting": "[2]", "value": "inactive"}
    ]},
    {"smiles": "CNC(=O)N(C)c1nc2ccccc2s1", "values": [
      {"measurement": "outcome", "setting": "[1]", "value": "inactive"},
      {"measurement": "outcome", "setting": "[2]", "value": "inactive"}
    ]},
    {"smiles": "O=C1C[C@@H]2OCC=C3CN4CC[C@]56c7ccccc7N1[C@H]5[C@H]2[C@H]3C[C@H]46", "values": [
      {"measurement": "outcome", "setting": "[1]", "value": "inactive"},
      {"measurement": "outcome", "setting": "[2]", "value": "inactive"}
    ]}
  ]
}
